Screens from PubChem BioAssay.
Shown are actives, neighbours in structure and some others; about 2.4% of the full set was active somewhere.
MLLE-PAM2 inh = blocks PAM2 peptide binding to the PABP1 MLLE domain; P11940; hit rate 0.36% among 360,000; GST-MLLE / FITC-PAM2 fluorescence polarization; inhibition, % at 20 µM; AID 588489; in the data active = inhibition above about 35%, passing the limit was not always enough
Target sequence (P11940 whole entry, looked up, the tested form may be a part): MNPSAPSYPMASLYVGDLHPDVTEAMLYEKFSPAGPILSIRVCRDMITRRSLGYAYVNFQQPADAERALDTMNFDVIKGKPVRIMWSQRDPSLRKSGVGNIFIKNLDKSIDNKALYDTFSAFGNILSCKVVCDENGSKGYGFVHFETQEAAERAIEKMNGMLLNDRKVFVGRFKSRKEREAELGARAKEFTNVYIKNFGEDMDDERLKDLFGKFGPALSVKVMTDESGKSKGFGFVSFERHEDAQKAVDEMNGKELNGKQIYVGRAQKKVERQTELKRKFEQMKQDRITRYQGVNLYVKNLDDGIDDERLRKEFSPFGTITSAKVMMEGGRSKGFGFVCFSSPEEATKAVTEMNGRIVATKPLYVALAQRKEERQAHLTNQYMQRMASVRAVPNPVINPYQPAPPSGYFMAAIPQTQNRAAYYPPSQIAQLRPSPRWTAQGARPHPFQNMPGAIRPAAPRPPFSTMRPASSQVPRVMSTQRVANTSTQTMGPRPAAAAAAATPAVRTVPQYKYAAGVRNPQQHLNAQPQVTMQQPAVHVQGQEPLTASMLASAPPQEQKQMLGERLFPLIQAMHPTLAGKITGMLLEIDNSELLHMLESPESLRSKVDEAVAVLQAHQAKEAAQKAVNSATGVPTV
PABP FP inh = blocks human PABP binding to poly(A) RNA | P11940 | calls only at 35 µM | AID 2014 | hit rate 1% among 290,000 | fluorescence polarization;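 note: calls also rest on retests at 20 µM and on dose response follow-up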
PHOSPHO1 inh = inhibitors of human PHOSPHO1 phosphatase; inhibition, % at 13.3 µM; recombinant PHOSPHO1, absorbance phosphatase assay; hit rate 1.1% among 290,000; Q8TCT1; in the data active = inhibition above about 60%
Efa HMGR inh = E. faecalis class II HMG-CoA reductase inhibition; purified E. faecalis HMGR, NADPH absorbance 340 nm kinetic; inhibition, % at 10 µM; hit rate 0.41% among 190,000; AID 1066;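 active = inhibition above a set limit, the median over all tested compounds plus 3 SD, cut at about 9.5% in these data; inconclusive = no clear call, values can overlap the other calls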;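 note: enzyme runs in reverse so mevalonate oxidation gives rising NADPH absorbance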
eIF4H FP inh = inhibitors of RNA binding by human eIF4H; Q15056; eIF4H fluorescence polarization binding assay; inhibition, % at 35 µM; hit rate 0.94% among 290,000;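 note: calls also rest on retests at 20 µM and on dose response follow-up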
Of the large screens only hits and unclear results are named; the others gave an inactive call. Unless noted, the rule behind the calls is not given here.

CC1(C(=O)NC2CCCCC2)CCC(=O)N1CC(F)(F)F (stereo not given)	none (no result: PABP FP inh, PHOSPHO1 inh, Efa HMGR inh, eIF4H FP inh)
O=C(CN1C(=O)/C(=C/c2ccccc2)SC1=S)NC1C=CS(=O)(=O)C1 (stereo not given)	none (no result: PABP FP inh, Efa HMGR inh, eIF4H FP inh)
O=C(CSc1nccn1-c1ccc(Cl)cc1)Nc1ccc2c(c1)OCO2	PHOSPHO1 inh 89
COCCSc1ccccc1C(=O)N1CCCC(C)C1 (stereo not given)	none
CC(Oc1ccccc1)C(=O)Nc1ccc(S(=O)(=O)N2CCN(C)CC2)cc1 (stereo not given)	none (no result: PABP FP inh, PHOSPHO1 inh, Efa HMGR inh, eIF4H FP inh)
CCN(CC(=O)Nc1c(F)cccc1F)C(=O)c1cccnc1Sc1ccccc1	none (no result: PABP FP inh, PHOSPHO1 inh, Efa HMGR inh, eIF4H FP inh)
COc1ccccc1-c1noc(CCC(=O)Nc2cccnc2)n1	none (no result: PABP FP inh, PHOSPHO1 inh, Efa HMGR inh, eIF4H FP inh)
C=C(C)C(=O)Nc1cccc(C2=NOC3(C2)C[C@@H](C(N)=O)N(C(=O)C(=C)C)C3)c1 (stereo not given in full)	PABP FP inh active, eIF4H FP inh 93 (no result: Efa HMGR inh)
CCOC(=O)C1=C(CSc2nc(CC)c(C)cc2C#N)OC(N)=C(C#N)C1c1ccccc1 (stereo not given)	PHOSPHO1 inh 89
Cc1ccc(S(=O)(=O)C(C#N)c2nc3ccccc3nc2N2CCCCC2)cc1 (stereo not given)	PABP FP inh inconclusive, PHOSPHO1 inh 93, eIF4H FP inh inconclusive (no result: MLLE-PAM2 inh, Efa HMGR inh)
CCOC(=O)CCCc1sc(N)nc1-c1[nH]c(=O)[nH]c1C	PHOSPHO1 inh 87.5
CC(=O)c1ccc(NC(=S)Nc2ccc3[nH]c(=O)[nH]c3c2)cc1	none
Cc1nnc(SCc2cc(=O)oc3ccc4ccccc4c23)n1Cc1ccccc1	none
COc1ccccc1OCC(=O)NCC1CCCN(Cc2cnn(C(C)C)c2)C1 (stereo not given)	none (no result: Efa HMGR inh)
CNC(=S)SCCOc1ccccc1	MLLE-PAM2 inh 36 (no result: Efa HMGR inh)
COc1ccccc1CN(Cc1cc2cc3c(cc2[nH]c1=O)OCCO3)Cc1nnnn1Cc1ccco1	PABP FP inh active, eIF4H FP inh 58.2
O=[N+]([O-])c1c(Nc2ccccc2)ccc2nonc12	none
COc1ccc(CCn2c(O)cc3nn(-c4nc5ccccc5s4)c(=O)c-3c2C)cc1	PABP FP inh active, eIF4H FP inh 68 (no result: Efa HMGR inh)
N=C1/C(=C/c2ccc(-c3cccc(C(=O)O)c3)o2)C(=O)N=C2SC(CC(=O)N3CCOCC3)=NN12	PABP FP inh active, eIF4H FP inh 61.7 (no result: Efa HMGR inh)
O=C(Cc1nnc(NC(=O)c2ccccc2)s1)N/N=C\c1ccc(O)c(O)c1	eIF4H FP inh 59 (no result: Efa HMGR inh)
Cc1ccc(OCC(=O)n2nc(C)cc2C)c(Br)c1	none
COc1ccccc1CN1CC(C(=O)N2CCC(C(=O)c3ccccc3)CC2)CCC1=O (stereo not given)	none (no result: Efa HMGR inh)
CCCCN1C(=O)C(O)(CC(=O)c2c(C)coc2C)c2ccccc21 (stereo not given)	none
Cc1cccc(C(=O)Oc2ccc(/C=N/NC(=O)c3cc(O)cc(O)c3)cc2)c1	PABP FP inh active, eIF4H FP inh 99.3 (no result: Efa HMGR inh)
COc1cccc(/C=C2\C(=O)C(=O)c3ccccc32)c1	MLLE-PAM2 inh 38
N#C/C(=C\c1ccc(-c2cccc(Cl)c2)o1)C(=O)Nc1cccc2cccnc12	PABP FP inh active, eIF4H FP inh 82
N#Cc1c2c(c(=S)n(-c3ccccc3)c1N)CCCC2	PABP FP inh inconclusive, PHOSPHO1 inh 61, eIF4H FP inh inconclusive
O=c1cc(O)n(C2CCCCCC2)c(=O)[nH]1	PABP FP inh active (no result: Efa HMGR inh)
Cc1ccccc1NC(=O)/C(C#N)=C/c1ccc(-c2ccc(Cl)c(C(=O)O)c2)o1	none (no result: Efa HMGR inh)
c1csc(-c2nn3c(Cn4nnc5ccccc54)nnc3s2)c1	none
O=C(O)CCCCCN1C(=O)C2CCCCC2C1=O (stereo not given)	none
O=C1N=C(N2CCOCC2)SC1=Cc1ccco1	none (no result: PABP FP inh, PHOSPHO1 inh, Efa HMGR inh, eIF4H FP inh)
Cc1ccc2[nH]c3c(c2c1)CN(C(=O)CN1CCCc2ccccc21)CC3	PHOSPHO1 inh 69.9
CCn1c(COc2ccccc2C)nnc1SCC(=O)CC(=O)Nc1ccccc1OC	none
O=C(CN1CCCc2ccccc21)NC(=O)NC1CCCCC1	none
CN1CCN(S(=O)(=O)c2ccc(NC(=S)NC(=O)C(C)(C)C)cc2)CC1	MLLE-PAM2 inh 40
O=C(Nc1ccc(N2CCCCC2)cc1)c1ccc([N+](=O)[O-])o1	PABP FP inh active, eIF4H FP inh 74.3 (no result: Efa HMGR inh)
CCc1cccc(CC)c1C(OC(C)=O)c1cccnc1 (stereo not given)	none (no result: PABP FP inh, PHOSPHO1 inh, Efa HMGR inh, eIF4H FP inh)
COc1ccc(CNC(=O)C(=O)NCCC2CCCCN2S(=O)(=O)c2cccs2)cc1 (stereo not given)	none (no result: PABP FP inh, PHOSPHO1 inh, Efa HMGR inh, eIF4H FP inh)
Cc1cc2nc(CCN(Cc3cccnc3)C(=S)Nc3ccccc3)[nH]c2cc1C	PHOSPHO1 inh 92
N#CCCN(C(=O)COC(=O)CNS(=O)(=O)c1ccc2ccccc2c1)c1ccccc1	none (no result: PABP FP inh, PHOSPHO1 inh, Efa HMGR inh, eIF4H FP inh)
CCOC(=O)c1c2c3c(cccc3n(C)c1=O)C(=O)c1ccccc1-2	MLLE-PAM2 inh 62 (no result: Efa HMGR inh)
O=C(CNC(=O)c1ccco1)NCc1ccc2c(c1)OCO2	none (no result: PABP FP inh, PHOSPHO1 inh, Efa HMGR inh, eIF4H FP inh)
O=C1CCCC2=C1C(c1ccco1)Nc1ccc(C(=O)c3ccccc3)cc1N2 (stereo not given)	PABP FP inh active, eIF4H FP inh 82
COc1ccc(N=Nc2nc3cc(Br)c(Br)cc3n2C)c(OC)c1	PHOSPHO1 inh 72.2, eIF4H FP inh inconclusive
CC(=O)Nc1ccc(S(=O)(=O)NC(C)C(=O)NCCc2ccc(F)cc2)cc1 (stereo not given)	none
Cc1cc(C)n(C(=O)COc2ccccc2C)n1	Efa HMGR inh 13.0
O=C(CN1C(=O)/C(=C/c2ccccc2Cl)SC1=S)NC1C=CS(=O)(=O)C1 (stereo not given)	PHOSPHO1 inh 75.4 (no result: PABP FP inh, Efa HMGR inh, eIF4H FP inh)
O=C(NC(=S)NNS(=O)(=O)c1ccccc1)c1ccccc1[N+](=O)[O-]	MLLE-PAM2 inh 45
CC(C)(C)NC(=O)C(c1cccs1)N(CC1CCCO1)C(=O)c1ccc(-c2ccccc2)[nH]1 (stereo not given)	eIF4H FP inh active
C=CCN(c1ccccc1C(=O)O)S(=O)(=O)/C=C/c1ccccc1	none
COc1ccc(C(C)=O)cc1COC(=O)CSCC(=O)Nc1ccc(C)cc1	none (no result: PABP FP inh, PHOSPHO1 inh, Efa HMGR inh, eIF4H FP inh)
N#CCCn1c(=S)[nH]c2ccccc21	PHOSPHO1 inh 88
CNC(=O)c1ccc(-n2cccn2)nc1	none
N#C/C(=C\c1cc(Cl)cc(Cl)c1O)C(=O)NC1CCCCC1	PABP FP inh inconclusive, eIF4H FP inh inconclusive
O=C(N/N=C/c1ccc(O)cc1)c1ccc(COc2cc(Cl)ccc2Cl)o1	Efa HMGR inh 11.7
COc1ccccc1Nc1ccc(C(=O)NCc2cccs2)cn1	none
CC(C)c1ccccc1-n1c(SCc2cc(=O)oc3ccc4ccccc4c23)nnc1-c1cccnc1	PABP FP inh active, eIF4H FP inh 58
COc1ccc(S(=O)(=O)N2CCOCC2)cc1NC(=O)c1ccc(S(=O)(=O)N(C)c2ccccc2OC)cc1	none (no result: PABP FP inh, PHOSPHO1 inh, Efa HMGR inh, eIF4H FP inh)
CCOc1ccc(NC(C)=O)cc1N	none (no result: PABP FP inh, PHOSPHO1 inh, Efa HMGR inh, eIF4H FP inh)
Nc1c(/C=C2/C=CC(=O)C(O)=C2)c(=O)nc2sc(CC(=O)N3CCCCC3)nn12	PABP FP inh active, eIF4H FP inh 68.9 (no result: Efa HMGR inh)
COc1ccc(C(=O)Oc2ccc3ccc(=O)oc3c2)cc1	none (no result: Efa HMGR inh)
c1coc(-c2nn3c(Cn4nnc5ccccc54)nnc3s2)c1	MLLE-PAM2 inh 38.1
COc1cc(C(CCN2CCCC2)c2c(OC)cc(OC)c3ccc(=O)oc23)cc(OC)c1OC (stereo not given)	none (no result: Efa HMGR inh)
